Rows were chosen to be rich in hits. Some 2.2% of all compounds tested hit in one or more screens of this group.
PfHsp90 set2 = reduces growth (ATP signal) of yeast expressing P. falciparum Hsp90 | S. cerevisiae expressing PfHsp90, BacTiter-Glo ATP, 48 h; yeast lacking PDR1 and PDR3 efflux regulators | inhibition, % at 9.4 µM | 310,000 tested, 0.32% active | AID 504621;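 active means every replicate shows inhibition above about 80%, whatever the replicate mean, limit read from the data; inconclusive means mean inhibition reaches the set limit but some replicate falls short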;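 further: 0% = DMSO neutral controls and 100% = 20 µM radicicol positive controls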
CSC inhib = cancer stem cell inhibition; cancer stem cell-like cells viability, luminescence; inhibition, % at 7.5 µM; 300,000 tested, 1.1% active; AID 2717; in the data active means inhibition above about 75%; inconclusive means no clear call, values can overlap the other calls; tested in HMLE shEcad cells
Shn3 inh set2 = Schnurri-3 reporter inhibition in Clone20 osteoblasts; 360,000 tested, 0.52% active; inhibition, % at 12.5 µM; Clone20 osteoblast Shn3 3'UTR firefly luciferase, 24 h;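 active means mean inhibition of at least 75% with every replicate also reaching 75%; inconclusive means mean inhibition at least 75% but some replicate below; inactive means mean inhibition below 75%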;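 further: 0% = median of neutral control wells and 100% = pilot-screen positive control compound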
Beta apoptosis = beta cell apoptosis inhibition | AID 435005 | 300,000 tested, 0.8% active | INS-1E cytokine-induced death, ATP luminescence, 48 h; percent of positive-control rescue, neutral wells zero | protection from apoptosis, % (no concentration beside the values);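 active means Every replicate reaches about 75%, or at least half do and their mean reaches it too, limit read from the data; inconclusive means At least half of replicates reach the limit but their mean does not; inactive means Under half of replicates reach the limit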;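 further: 0% = cytokine-treated negative control wells and 100% = positive control rescue; higher means more ATP so stronger rescue from cytokine killing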
Calb FLC = affects C. albicans growth with fluconazole | growth inhibition, % (concentration not given with the values) | AID 1979 | 300,000 tested, 0.57% active | C. albicans CaCi-2 (fluconazole-resistant clinical isolate) + fluconazole, Alamar Blue growth, 48 h;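 active means growth inhibition above about 58% in most replicates, limit read from the data, passing the limit was not always enough; inconclusive means exactly half the replicates above a set limit; inactive means most replicates below a set limit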;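 further: all wells also contain fluconazole at 8 µg/ml as a sub-toxic cotreatment; 0% = median of DMSO wells and 100% = median of geldanamycin control wells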
Starred values were filed as active, the others as inactive; u = inconclusive; x = no result given.

SMILES	PfHsp90 set2	CSC inhib	Shn3 inh set2	Beta apoptosis	Calb FLC
CC(=O)Oc1ccc(-c2csc(Nc3cccc(C)n3)n2)cc1	-11.6	79.1*	-107.2	x	-2.0
C[C@@H]1CC=C[C@H]2[C@H]1C(=O)N(Cc1ccccc1)[C@H]2c1ccc2ccccc2c1	26.7	86.5*	-2.9	17.5	-10.7
C=CCn1cnc2c(nnn2-c2ccc(C)c(C)c2)c1=O	-6.0	-6.0	-18.1	1.9	-2.9
Cc1sc2ncnc(NCC3(N4CCOCC4)CCCCC3)c2c1C	-10.3	45.3	24.5	25.0	-1.0
COc1ccccc1-c1cc(C(F)(F)F)nc(S(=O)(=O)CCCC(=O)N2CCCCC2C)n1 (configuration not stated)	35.6	65.1	96.7*	-36.2	-1.9
CN(C)c1nc(Cl)nc(N(C#N)CCOc2ccccc2)n1	-31.9	2.4	-0.1	-5.1	113.0*
O=C(N/N=C/c1ccc[nH]1)c1sc2ccccc2c1Cl	-51.9	92.7*	0.6	28.5	3.8
COc1ccccc1N=c1oc2cc(O)ccc2cc1C(=O)NCC1CCCO1 (configuration not stated)	x	7.0	-23.1	6.5	-14.4
O=C(NC1CCCCCCC1)c1cc(COc2ccc3ncccc3c2)on1	-6.9	x	87.9*	x	2.2
CN(C)c1ccc(-n2cccc2/C=C/[N+](=O)[O-])cc1	107.3*	87.2*	-21.6	21.0	-34.0
Cc1ccc(NS(=O)(=O)c2ccc(NC(=O)CN(c3cc([N+](=O)[O-])ccc3C)S(C)(=O)=O)cc2)c(C)c1	-8.0	-5.5	45.4	106.0*	10.9
CN1CCN(C(c2cccnc2)c2ccc3cccnc3c2O)CC1 (configuration not stated)	x	25.1	-3.3	22.3	88.9*
O=[N+]([O-])c1ccc(O)c(/C=N/Nc2ncnc3c2cnn3-c2ccccc2)c1	5.5	104.1*	91.7*	16.4	37.3
CC1(C)CC1C(=O)Nc1ccc([N+](=O)[O-])cc1Br (configuration not stated)	13.5	0.0	9.0	0.7	8.5
FC(F)(F)c1ccccc1NC(=S)N/N=C1\CC2CC=CC12 (configuration not stated)	2.7	x	7.4	x	x
CC(=O)Nc1ccccc1OCC(=O)NCC(F)(F)F	0.2	6.5	-2.8	-2.5	0.6
Cc1ccc(S(=O)(=O)N(C)C[C@@H]2Oc3ccc(NC(=O)Nc4cccc5ccccc45)cc3C(=O)N([C@H](C)CO)C[C@H]2C)cc1	1.4	-8.5	-4.5	8.1	x
COc1ccc(Cl)cc1C(=O)NCC(=O)OCc1ccccc1	-12.5	4.8	-6.3	-2.8	x
CC1=C(C#N)C(C(F)(F)F)(C(F)(F)F)N=C(c2ccco2)N1	1.9	-12.6	88.9*	101.2*	-17.4
CN1\C(=C/C=C/C=C/C=[N+](C)C)C(C)(C)c2ccccc21	33.5	x	89.4*	x	17.3
O=C1NC2=C(C(=O)OC2)C(c2ccc(OC(F)(F)F)cc2)N1 (configuration not stated)	-3.8	-14.4	-3.4	-3.7	15.6
CC(=O)NC(Cc1ccc(O)cc1)C(=O)NN (configuration not stated)	-34.4	-10.1	4.9	-7.2	18.2
Cc1ccc(NC(=O)C2=C(c3ccccc3)S(=O)(=O)CCS2(=O)=O)cc1	18.5	78.7*	95.9*	u	16.9
CCOC(=O)N1CCN(c2ccc(C(=O)c3cccc(F)c3)cc2)CC1	-0.3	76.1*	12.8	-1.9	3.7
Cc1ccc(NC(=O)NNS(=O)(=O)c2ccc(Br)cc2)cc1	x	9.6	-3.0	-0.2	-4.8
SMILES	PfHsp90 set2	CSC inhib	Shn3 inh set2	Beta apoptosis	Calb FLC
O=C(OC(c1ccc(NS(=O)(=O)c2ccccc2)cc1)(C(F)(F)F)C(F)(F)F)c1ccccc1	-20.7	66.6	6.0	6.8	6.5
CCOC(=O)c1ccc(N2C(=O)CC(N3CCC(O)(c4ccc(Br)cc4)CC3)C2=O)cc1 (configuration not stated)	96.4*	-4.6	-15.0	-4.9	-14.7
CN1CCN(/N=C/c2ccc(N(C)c3ccccc3)cc2)CC1	-8.3	46.0	4.6	-3.0	9.3
Cc1cccc(NC(=O)COC(=O)CCc2c[nH]c3ccccc23)c1	-7.0	x	-26.5	-2.5	x
Cc1ccc(-c2nc(Nc3ccc(N4CCOCC4)cc3)c3ccccc3n2)cc1	-2.2	89.7*	10.3	2.2	0.4
COc1ccc(-c2ccc(=O)n(CC(=O)Nc3nnc(C(C)C)s3)n2)cc1OC	-28.0	-0.7	-9.4	x	7.2
Cc1cc(/C=C2\SC(=S)N(C)C2=O)c(C)n1-c1ccccc1O	6.4	97.9*	-13.0	11.5	-6.3

High-throughput results (PubChem BioAssay)
